# Data taken from PubChem BioAssay (Tox21).
# Where “and” joins values, the source holds several entries; their conditions need not be identical. Identical values can stand only once. Records with an inconclusive call do not appear. A call without a number means that no potency is given here. Some structures have more than one record in an assay (separate samples or runs), and their calls can disagree. Calls of active or inactive are those of the source. Unless noted, calls follow the shape of the dose curve; as a rule, active = well fitted curve in the direction sought with a large enough effect in the repeat runs; inconclusive = weak or mixed curves; inactive = no such curve, though single readings can be large; an effect the other way counts as inactive or inconclusive.
# How the values were obtained:
# [1] = molecular target: Thyrotropin receptor (Homo sapiens) (UniProt P16473); assay: qHTS assay to identify small molecule agonists of the thyroid stimulating hormone receptor (TSHR) signaling pathway (AID 1224843; calls by dose curve; also: nearly all actives have a fitted effect of over 45% in size)
# Thyrotropin receptor (Homo sapiens), sequence (P16473 whole entry, looked up): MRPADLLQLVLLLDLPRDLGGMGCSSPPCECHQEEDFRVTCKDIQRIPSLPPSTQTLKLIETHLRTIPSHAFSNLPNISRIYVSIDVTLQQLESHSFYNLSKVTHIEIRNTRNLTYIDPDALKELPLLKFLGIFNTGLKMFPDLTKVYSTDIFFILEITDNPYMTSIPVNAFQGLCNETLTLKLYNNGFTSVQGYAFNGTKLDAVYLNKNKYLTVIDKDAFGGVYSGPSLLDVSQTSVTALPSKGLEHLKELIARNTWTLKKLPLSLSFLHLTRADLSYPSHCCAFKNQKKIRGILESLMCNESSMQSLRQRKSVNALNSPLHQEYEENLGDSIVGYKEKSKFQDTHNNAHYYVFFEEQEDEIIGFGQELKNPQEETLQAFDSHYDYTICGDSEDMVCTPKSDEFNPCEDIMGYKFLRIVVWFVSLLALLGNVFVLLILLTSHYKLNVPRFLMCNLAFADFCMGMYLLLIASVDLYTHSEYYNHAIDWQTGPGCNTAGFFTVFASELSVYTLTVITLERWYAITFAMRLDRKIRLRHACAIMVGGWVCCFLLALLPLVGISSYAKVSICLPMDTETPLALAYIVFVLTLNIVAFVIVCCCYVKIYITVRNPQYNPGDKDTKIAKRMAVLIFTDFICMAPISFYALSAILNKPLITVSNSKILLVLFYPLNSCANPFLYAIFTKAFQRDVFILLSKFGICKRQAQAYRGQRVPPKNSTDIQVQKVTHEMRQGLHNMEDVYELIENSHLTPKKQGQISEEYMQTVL
# Method in brief: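 HEK293/TSHR, 800 cells/well; cpd 30 min RT; add cAMP-d2 + anti-cAMP-cryptate, 1 h RT; fluorescence read on plate reader. 15-pt titration, n=3.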
# [2] = qHTS assay to identify small molecule agonists of the hypoxia (HIF-1) signaling pathway - cell viability counter screen (AID 1224844; calls by dose curve; also: nearly all actives have a fitted effect of over 50% in size; also: potency is read from the fitted curve at half-maximal effect)
# Method in brief: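 Cytotoxicity was measured in parallel with the HRE-driven beta-lactamase readout: after 17 hrs of compound exposure at 37C, HRE-bla ME-180 cells received CellTiter-Glo and luminescence was recorded 30 min later.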
# [3] = qHTS assay to identify small molecule agonists of H2AX (AID 1224845; active = well fitted activation curve with a large enough effect in the signal ratio in the repeat runs, not every such curve was filed as active; the % refers to the signal ratio)
# Method in brief: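 Wild-type CHO-K1 cells, plated overnight, exposed 3hr at 37C to 15 concentrations (0.76% DMSO final). Lysed, then HTRF anti-pH2AX (S139) cryptate and anti-H2AX-d2 antibodies, 24 hr room temperature; 665/620 nm emission read.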
# [4] = qHTS assay to identify small molecule agonists of the hypoxia (HIF-1) signaling pathway (AID 1224846; active = well fitted activation curve with a large enough effect in the signal ratio in the repeat runs, not every such curve was filed as active; the % refers to the signal ratio)
# Method in brief: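 Compounds from the Tox21 10K library, dissolved in DMSO, are tested for induction of a hypoxia response element–controlled beta-lactamase reporter in ME-180 cells. Exposure lasts 17 hrs at 37C after a 5 hr settling period, followed by CCF4-AM FRET substrate.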
# [5] = qHTS assay to identify small molecule agonists of H2AX - cell viability counter screen (AID 1224847; calls by dose curve; also: nearly all actives have a fitted effect of over 30% in size; also: potency is read from the fitted curve at half-maximal effect)
# Method in brief: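 Cytotoxicity counter screen in wild-type CHO-K1 cells: a 3 hr compound treatment at 37C across 15 concentrations, followed by CellTiter-Glo luminescence to gauge viable cells.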
# [6] = qHTS RealTime-Glo MT Cell Viability Assay in HepG2 cells - 24 hour (AID 1224867); also: nearly all actives have a fitted effect of over 50% in size
# Method in brief: (§1)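 HepG2 cells (600/well) were dispensed with RealTime-Glo reagents, incubated 5 h at 37 °C, then treated with compounds in DMSO for up to 40 h. Nonlytic NanoLuc luminescence reflecting viable cells was read at each stated time point.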
# [7] = A CellTox Green Cytotoxicity Assay to monitor cytotoxicity in HEK293 cells - 0 hour (AID 1224869); also: nearly all actives have a fitted effect of over 50% in size; also: potency is read from the fitted curve at half-maximal effect
# Method in brief: (§2)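 Cells (HEK293, 600/well) and dye reagent are dispensed together. After 5 h at 37 C, 23 nL compound is pinned in. Plates stay at 37 C for 40 h with fluorescence read at 0h, 8h, 16h, 24h, 32h and 40h.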
# [8] = qHTS RealTime-Glo MT Cell Viability Assay in HepG2 cells - 40 hour (AID 1224870); also: nearly all actives have a fitted effect of over 50% in size
# Method in brief: (§3)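 HepG2 cells (600/well) mixed with RealTime-Glo MT reagent, settled 5 h at 37 C/5% CO2 before compound addition. Nonlytic NanoLuc luminescence from viable-cell prosubstrate reduction read repeatedly during 40 h treatment at 37 C.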
# [9] = A CellTox Green Cytotoxicity Assay to monitor cytotoxicity in HEK293 cells - 40 hour (AID 1224871); also: nearly all actives have a fitted effect of over 45% in size; also: potency is read from the fitted curve at half-maximal effect
# Method in brief: as §2
# [10] = qHTS RealTime-Glo MT Cell Viability Assay in HEK293 cells - 16 hour (AID 1224872)
# Method in brief: (§4)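 HEK293 cells seeded with NanoLuc/prosubstrate reagent, rested 5 h at 37 C, then dosed and kept at 37 C up to 40 h. Nonlytic real-time luminescence from viable cells read at 0, 8, 16, 24, 32 and 40 h.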
# [11] = qHTS RealTime-Glo MT Cell Viability Assay in HepG2 cells - 8 hour (AID 1224873); also: nearly all actives have a fitted effect of over 55% in size
# Method in brief: as §3
# [12] = qHTS RealTime-Glo MT Cell Viability Assay in HEK293 cells - 40 hour (AID 1224874); details: RealTime-Glo luminescence; max response: stronger effect = lower value; also: nearly all actives have a fitted effect of over 50% in size
# Method in brief: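 Real-time viability in HEK293: signal arises when living cells convert a prosubstrate for NanoLuc in the medium, so luminescence tracks viable cell number. Compound (23 nL, DMSO) added 5 h post-seeding; kinetic reads at 0–40 h, 37 C.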
# [13] = A CellTox Green Cytotoxicity Assay to monitor cytotoxicity in HEK293 cells - 24 hour (AID 1224875); also: nearly all actives have a fitted effect of over 45% in size
# Method in brief: as §2
# [14] = qHTS RealTime-Glo MT Cell Viability Assay in HepG2 cells - 32 hour (AID 1224877); also: nearly all actives have a fitted effect of over 55% in size
# Method in brief: as §1
# [15] = A CellTox Green Cytotoxicity Assay to monitor cytotoxicity in HepG2 cells - 24 hour (AID 1224878); also: nearly all actives have a fitted effect of over 45% in size; also: potency is read from the fitted curve at half-maximal effect
# Method in brief: (§5)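 Cells and non-lytic dye reagent are dispensed together (600 HepG2 cells/well) and incubated 5 h before DMSO compound transfer. Kinetic fluorescence is then recorded in the same wells during 40 h at 37 C.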
# [16] = A CellTox Green Cytotoxicity Assay to monitor cytotoxicity in HepG2 cells - 40 hour (AID 1224879); also: nearly all actives have a fitted effect of over 40% in size; also: potency is read from the fitted curve at half-maximal effect
# Method in brief: as §5
# [17] = qHTS assay to identify small molecule antagonists of the estrogen related receptor (ERR) signaling pathway from Tox21 library (AID 1224848); also: nearly all actives have a fitted effect of over 50% in size
# Method in brief: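 Compounds dissolved in DMSO are pin-transferred onto ERR reporter cells (2,000 per well) that have settled for 6 h at 37 C. Plates then incubate 18 h at 37 C before ONE-Glo luciferase reagent and a luminescence read 30 min later.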
# [18] = qHTS RealTime-Glo MT Cell Viability Assay in HEK293 cells - 32 hour (AID 1224868)
# Method in brief: as §4
# [19] = A CellTox Green Cytotoxicity Assay to monitor cytotoxicity in HepG2 cells - 16 hour (AID 1224876); also: nearly all actives have a fitted effect of over 45% in size
# Method in brief: as §5
# [20] = qHTS assay to identify small molecule agonists of the estrogen related receptor (ERR) signaling pathway from Tox21 library (AID 1224849; calls by dose curve; also: nearly all actives have a fitted effect of over 15% in size); details: ERR reporter cell line, ONE-Glo luciferase, 18 h
# Method in brief: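 Cells carrying the ERR reporter were plated and allowed to settle for 6 h, exposed to library compounds for 18 h at 37 C, then lysed with ONE-Glo and luminescence measured.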
compound,measurement,setting,value
CCOC(=O)CC(SP(=O)(OC)OC)C(=O)OCC (stereo not drawn),Potency,[1],inactive
same,Potency,[2],inactive
same,Potency,[3],inactive
same,outcome,[4],inactive
same,Potency,[5],inactive
same,outcome,[6],inactive
same,Potency,[7],inactive
same,outcome,[8],inactive
same,Potency,[9],inactive
same,outcome,[10],inactive
same,outcome,[11],inactive
same,max response,[12],11.3% (inactive) and 26.8% (inactive)
same,Potency,[13],inactive
same,outcome,[14],inactive
same,Potency,[15],inactive
same,Potency,[16],inactive
Cl/C=C/Cl,Potency,[1],inactive
same,Potency,[2],inactive
same,outcome,[4],inactive
same,Potency,[5],inactive
same,outcome,[6],inactive
same,Potency,[7],inactive
same,outcome,[8],inactive
same,Potency,[9],inactive
same,outcome,[10],inactive
same,outcome,[11],inactive
same,max response,[12],-5.85% (inactive) and -1.58% (inactive) and 0.395% (inactive)
same,Potency,[13],inactive
same,outcome,[14],inactive
same,Potency,[15],inactive
same,Potency,[16],inactive
CC(C)c1cccc(C(C)C)c1O,Potency,[1],inactive
same,Potency,[2],inactive
same,Potency,[5],50.5 µM (active) and inactive
same,Potency,[17],inactive
same,outcome,[6],inactive
same,Potency,[18],inactive
same,Potency,[7],inactive and 38.9 µM (active)
same,outcome,[8],inactive
same,Potency,[9],24.5 µM (active) and 43.6 µM (active) and inactive
same,outcome,[10],inactive
same,outcome,[11],inactive
same,max response,[12],-0.191% (inactive) and -2.39% (inactive) and 0.656% (inactive)
same,outcome,[14],inactive
same,Potency,[15],43.6 µM (active) and inactive
same,Potency,[16],43.6 µM (active) and inactive
CCOP(=S)(OCC)Oc1cc(C)nc(C(C)C)n1,Potency,[2],inactive
same,Potency,[3],inactive
same,outcome,[4],inactive
same,Potency,[5],inactive
same,outcome,[6],inactive
same,Potency,[7],inactive
same,outcome,[8],inactive
same,Potency,[9],inactive
same,outcome,[10],inactive
same,outcome,[11],inactive
same,max response,[12],2.72% (inactive) and 7.6% (inactive) and 1.58% (inactive)
same,Potency,[13],inactive
same,Potency,[19],inactive
same,outcome,[14],inactive
same,Potency,[15],inactive
same,Potency,[16],inactive and 24.5 µM (active)
CCCCC(CC)C(=O)Cl (stereo not drawn),Potency,[2],inactive
same,Potency,[3],inactive
same,outcome,[4],inactive
same,Potency,[5],inactive
same,outcome,[6],inactive
same,Potency,[18],inactive
same,Potency,[7],inactive
same,outcome,[8],inactive
same,Potency,[9],inactive
same,outcome,[10],inactive
same,outcome,[11],inactive
same,max response,[12],14.8% (inactive) and -0.733% (inactive)
same,Potency,[13],inactive
same,Potency,[19],inactive
same,outcome,[14],inactive
same,Potency,[15],inactive
same,Potency,[16],inactive
C=CC(=O)OCCCCCC(C)C,Potency,[2],inactive
same,Potency,[3],inactive
same,outcome,[4],inactive
same,Potency,[5],inactive
same,outcome,[6],inactive
same,Potency,[18],inactive
same,Potency,[7],inactive
same,outcome,[8],inactive
same,Potency,[9],inactive
same,outcome,[10],inactive
same,max response,[12],-0.829% (inactive) and 3.33% (inactive)
same,Potency,[13],inactive
same,outcome,[14],inactive
same,Potency,[15],inactive
same,Potency,[16],inactive
Oc1c(Br)cc(Br)cc1Br,Potency,[2],inactive
same,Potency,[3],inactive
same,outcome,[4],inactive
same,Potency,[5],inactive
same,outcome,[6],inactive
same,Potency,[18],inactive
same,Potency,[7],inactive
same,outcome,[8],inactive
same,Potency,[9],inactive
same,outcome,[10],inactive
same,max response,[12],-1.22% (inactive)
same,Potency,[13],inactive
same,outcome,[14],inactive
same,Potency,[15],inactive
same,Potency,[16],inactive
Cc1cc(Cl)ccc1OC(C)C(=O)O (stereo not drawn),Potency,[2],inactive
same,Potency,[3],inactive
same,outcome,[4],inactive
same,Potency,[5],inactive
same,outcome,[6],inactive
same,Potency,[18],inactive
same,Potency,[7],inactive
same,outcome,[8],inactive
same,Potency,[9],inactive
same,outcome,[10],inactive
same,max response,[12],3.64% (inactive) and -1.48% (inactive)
same,Potency,[13],inactive
same,outcome,[14],inactive
same,Potency,[15],inactive
same,Potency,[16],inactive
O=[N+]([O-])c1ccc(Cl)c(Cl)c1,Potency,[2],inactive
same,Potency,[3],inactive
same,outcome,[4],inactive
same,Potency,[5],inactive
same,Potency,[17],inactive
same,outcome,[6],inactive
same,Potency,[7],inactive
same,outcome,[8],inactive
same,Potency,[9],inactive
same,outcome,[10],inactive
same,outcome,[11],inactive
same,max response,[12],-5.48% (inactive) and 3.8% (inactive)
same,Potency,[13],inactive
same,Potency,[19],inactive
same,outcome,[14],inactive
same,Potency,[15],inactive
same,Potency,[16],inactive
Cc1ccc(N=C=O)cc1N=C=O,Potency,[2],24.5 µM (active) and inactive
same,Potency,[3],inactive
same,outcome,[4],inactive
same,Potency,[5],inactive
same,Potency,[17],inactive
same,outcome,[6],inactive
same,Potency,[7],inactive
same,outcome,[8],inactive
same,Potency,[9],inactive
same,outcome,[10],inactive
same,outcome,[11],inactive
same,max response,[12],7.57% (inactive) and -22.1% (inactive)
same,Potency,[13],inactive
same,Potency,[19],inactive
same,outcome,[14],inactive
same,Potency,[15],inactive
same,Potency,[16],inactive
CCCOC(=O)c1ccccc1C(=O)OCCC,Potency,[2],inactive
same,Potency,[3],inactive
same,outcome,[4],inactive
same,Potency,[5],inactive
same,outcome,[6],inactive
same,Potency,[7],inactive
same,outcome,[8],inactive
same,Potency,[9],inactive
same,outcome,[10],inactive
same,outcome,[11],inactive
same,max response,[12],0.157% (inactive) and 0.878% (inactive)
same,Potency,[13],inactive
same,outcome,[14],inactive
same,Potency,[15],inactive
same,Potency,[16],inactive
Cc1cccc(C)c1NC(=O)CN1CCCC1=O,Potency,[2],inactive
same,Potency,[3],inactive
same,outcome,[4],inactive
same,Potency,[5],inactive
same,outcome,[6],inactive
same,Potency,[18],inactive
same,Potency,[7],inactive
same,outcome,[8],inactive
same,Potency,[9],inactive
same,outcome,[10],inactive
same,max response,[12],1.79% (inactive) and -7.42% (inactive) and 6.42% (inactive)
same,Potency,[13],inactive
same,outcome,[14],inactive
same,Potency,[15],inactive
same,Potency,[16],inactive
O=P1(NCCCl)OCCCN1CCCl (stereo not drawn),Potency,[2],inactive
same,Potency,[3],inactive
same,outcome,[4],inactive
same,Potency,[5],inactive
same,Potency,[17],inactive
same,"activity change, positive = activation",[20]; at 42.5 µM (top of the series),-0.35% (inactive)
same,"activity change, positive = activation",[20]; at 92.4 µM (top of the series),5.99% (inactive) and 1.11% (inactive)
same,outcome,[6],inactive
same,Potency,[18],inactive
same,Potency,[7],inactive
same,outcome,[8],inactive
same,Potency,[9],inactive
same,outcome,[10],inactive
same,outcome,[11],inactive
same,max response,[12],0.555% (inactive) and 9.01% (inactive) and 5.36% (inactive)
same,Potency,[13],inactive
same,outcome,[14],inactive
same,Potency,[15],inactive
same,Potency,[16],inactive
CNC(=O)O/N=C/C(C)(C)S(C)(=O)=O,Potency,[2],inactive
same,Potency,[3],inactive
same,outcome,[4],inactive
same,Potency,[5],inactive
same,outcome,[6],inactive
same,Potency,[18],inactive
same,Potency,[7],inactive
same,outcome,[8],inactive
same,Potency,[9],inactive
same,outcome,[10],inactive
same,outcome,[11],inactive
same,max response,[12],3.09% (inactive) and 0.619% (inactive)
same,Potency,[13],inactive
same,outcome,[14],inactive
same,Potency,[15],inactive
same,Potency,[16],inactive
C/C=C/c1ccc2c(c1)OCO2,Potency,[1],inactive
same,Potency,[2],inactive
same,outcome,[4],inactive
same,Potency,[5],inactive
same,outcome,[6],inactive
same,Potency,[7],inactive
same,outcome,[8],inactive
same,Potency,[9],inactive
same,outcome,[10],inactive
same,max response,[12],-5.98% (inactive) and -4.01% (inactive)
same,Potency,[13],inactive
same,Potency,[19],inactive
same,outcome,[14],inactive
same,Potency,[15],inactive
same,Potency,[16],inactive
